Assay results: the supplement of paper PMC11732987, “Enantioselective OTUD7B fragment discovery through chemoproteomics screening and high-throughput optimisation” (Communications Chemistry, 2025)

Experiments:
Assay in all cases: log2 ratio of Biotin-Ahx-Ub-VS probe labelling (fragment/DMSO); higher = less target engagement (more negative = stronger competition), active = hit call of the paper (q ≤ 0.05, log2 ratio ≤ -1)
Details in all cases: compound concentration: 200 uM; treatment time: 3 h
USP34 = USP34 (UniProt Q70CQ2)
In short: (§1)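 The table lists average log2 ratios of fragment over vehicle, from an unpaired t-test on global-median-normalised Spectronaut label-free quantities. Proteins with ≥2 unique peptides were used. Samples were HEK293T lysate (495 µg) treated in triplicate with fragment at 200 µM or vehicle for 3 h, then with Biotin-Ahx-Ub-VS (0.5 µM final) for 1 h, with labelled DUBs NeutrAvidin-enriched and run by diaPASEF LC-MS/MS.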

USP36 = target: T1, USP36 (UniProt Q9P275)
T1 sequence (whole entry): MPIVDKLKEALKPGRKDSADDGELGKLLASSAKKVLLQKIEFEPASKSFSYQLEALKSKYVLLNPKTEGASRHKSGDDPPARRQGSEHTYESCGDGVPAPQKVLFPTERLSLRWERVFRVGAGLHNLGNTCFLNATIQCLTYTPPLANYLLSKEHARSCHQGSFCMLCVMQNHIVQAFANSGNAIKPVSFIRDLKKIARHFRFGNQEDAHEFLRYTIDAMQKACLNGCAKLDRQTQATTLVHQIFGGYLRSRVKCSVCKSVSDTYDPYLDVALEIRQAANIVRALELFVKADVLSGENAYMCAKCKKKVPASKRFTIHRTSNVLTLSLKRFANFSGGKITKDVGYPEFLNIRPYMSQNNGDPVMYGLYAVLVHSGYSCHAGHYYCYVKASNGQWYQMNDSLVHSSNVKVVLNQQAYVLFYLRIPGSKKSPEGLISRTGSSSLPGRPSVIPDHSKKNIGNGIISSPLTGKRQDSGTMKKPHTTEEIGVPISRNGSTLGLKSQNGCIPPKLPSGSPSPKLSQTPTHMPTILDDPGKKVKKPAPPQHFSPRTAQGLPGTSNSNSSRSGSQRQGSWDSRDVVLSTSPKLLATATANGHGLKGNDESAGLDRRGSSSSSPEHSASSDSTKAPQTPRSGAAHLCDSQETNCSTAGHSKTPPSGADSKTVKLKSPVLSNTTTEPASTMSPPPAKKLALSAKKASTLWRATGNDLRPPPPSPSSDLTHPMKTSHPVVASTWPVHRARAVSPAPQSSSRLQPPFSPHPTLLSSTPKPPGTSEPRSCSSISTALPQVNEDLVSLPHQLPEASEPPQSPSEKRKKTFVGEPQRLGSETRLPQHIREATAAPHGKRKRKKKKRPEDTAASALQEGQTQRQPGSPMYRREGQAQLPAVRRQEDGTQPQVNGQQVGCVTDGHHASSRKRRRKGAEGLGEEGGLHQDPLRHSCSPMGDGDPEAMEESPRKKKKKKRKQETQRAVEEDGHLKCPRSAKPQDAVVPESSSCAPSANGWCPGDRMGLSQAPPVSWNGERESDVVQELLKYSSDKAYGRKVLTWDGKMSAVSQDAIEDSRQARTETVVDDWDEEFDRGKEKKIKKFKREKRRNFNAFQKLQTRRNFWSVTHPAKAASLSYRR
In short: as §1

USP38 = target: T2, USP38 (UniProt Q8NB14)
T2 sequence (whole entry): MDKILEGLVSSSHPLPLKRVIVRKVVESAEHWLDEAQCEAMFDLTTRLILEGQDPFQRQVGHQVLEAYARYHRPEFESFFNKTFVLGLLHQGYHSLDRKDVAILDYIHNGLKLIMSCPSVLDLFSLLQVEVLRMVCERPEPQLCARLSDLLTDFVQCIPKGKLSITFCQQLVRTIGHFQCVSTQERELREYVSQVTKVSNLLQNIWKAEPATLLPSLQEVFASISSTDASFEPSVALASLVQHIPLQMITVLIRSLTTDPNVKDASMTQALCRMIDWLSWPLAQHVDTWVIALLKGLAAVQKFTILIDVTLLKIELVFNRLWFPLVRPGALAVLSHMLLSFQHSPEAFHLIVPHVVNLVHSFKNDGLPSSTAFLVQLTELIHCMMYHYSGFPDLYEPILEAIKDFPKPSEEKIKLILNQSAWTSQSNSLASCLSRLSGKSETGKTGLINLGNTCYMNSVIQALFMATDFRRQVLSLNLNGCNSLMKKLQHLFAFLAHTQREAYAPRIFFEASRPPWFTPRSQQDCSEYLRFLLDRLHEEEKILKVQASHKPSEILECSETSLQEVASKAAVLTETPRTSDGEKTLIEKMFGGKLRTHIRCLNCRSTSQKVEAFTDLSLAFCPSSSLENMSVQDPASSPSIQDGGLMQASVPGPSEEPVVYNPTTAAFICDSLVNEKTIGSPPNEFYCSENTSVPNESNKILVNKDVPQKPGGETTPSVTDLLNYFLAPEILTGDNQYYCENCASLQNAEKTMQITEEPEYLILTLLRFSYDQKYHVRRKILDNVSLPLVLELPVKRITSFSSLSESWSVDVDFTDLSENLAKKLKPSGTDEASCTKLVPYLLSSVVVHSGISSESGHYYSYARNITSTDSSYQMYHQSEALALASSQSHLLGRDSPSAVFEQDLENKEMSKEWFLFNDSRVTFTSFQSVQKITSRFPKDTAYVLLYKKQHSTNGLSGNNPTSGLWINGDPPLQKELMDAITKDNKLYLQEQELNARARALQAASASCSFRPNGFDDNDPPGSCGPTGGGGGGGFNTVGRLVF
In short: as §1

USP39 = target: T3, USP39 (UniProt Q53GS9)
T3 sequence (whole entry): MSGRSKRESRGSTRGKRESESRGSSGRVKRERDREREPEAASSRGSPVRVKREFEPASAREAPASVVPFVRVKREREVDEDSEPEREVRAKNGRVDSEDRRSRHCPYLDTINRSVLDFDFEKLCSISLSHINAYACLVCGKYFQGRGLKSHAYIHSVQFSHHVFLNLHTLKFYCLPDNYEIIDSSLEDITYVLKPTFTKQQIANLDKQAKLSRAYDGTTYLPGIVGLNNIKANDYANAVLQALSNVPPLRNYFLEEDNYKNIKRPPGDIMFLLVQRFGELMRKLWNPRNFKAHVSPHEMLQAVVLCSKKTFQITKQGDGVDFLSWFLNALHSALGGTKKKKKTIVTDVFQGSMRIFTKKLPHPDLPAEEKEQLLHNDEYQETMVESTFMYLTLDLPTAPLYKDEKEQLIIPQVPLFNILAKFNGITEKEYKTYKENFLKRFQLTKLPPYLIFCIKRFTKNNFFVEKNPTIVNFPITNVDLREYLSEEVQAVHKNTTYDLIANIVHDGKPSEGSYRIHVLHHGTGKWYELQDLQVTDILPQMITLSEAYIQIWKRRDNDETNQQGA
In short: as §1

USP4 = target: T4, USP4 (UniProt Q13107)
T4 sequence (whole entry): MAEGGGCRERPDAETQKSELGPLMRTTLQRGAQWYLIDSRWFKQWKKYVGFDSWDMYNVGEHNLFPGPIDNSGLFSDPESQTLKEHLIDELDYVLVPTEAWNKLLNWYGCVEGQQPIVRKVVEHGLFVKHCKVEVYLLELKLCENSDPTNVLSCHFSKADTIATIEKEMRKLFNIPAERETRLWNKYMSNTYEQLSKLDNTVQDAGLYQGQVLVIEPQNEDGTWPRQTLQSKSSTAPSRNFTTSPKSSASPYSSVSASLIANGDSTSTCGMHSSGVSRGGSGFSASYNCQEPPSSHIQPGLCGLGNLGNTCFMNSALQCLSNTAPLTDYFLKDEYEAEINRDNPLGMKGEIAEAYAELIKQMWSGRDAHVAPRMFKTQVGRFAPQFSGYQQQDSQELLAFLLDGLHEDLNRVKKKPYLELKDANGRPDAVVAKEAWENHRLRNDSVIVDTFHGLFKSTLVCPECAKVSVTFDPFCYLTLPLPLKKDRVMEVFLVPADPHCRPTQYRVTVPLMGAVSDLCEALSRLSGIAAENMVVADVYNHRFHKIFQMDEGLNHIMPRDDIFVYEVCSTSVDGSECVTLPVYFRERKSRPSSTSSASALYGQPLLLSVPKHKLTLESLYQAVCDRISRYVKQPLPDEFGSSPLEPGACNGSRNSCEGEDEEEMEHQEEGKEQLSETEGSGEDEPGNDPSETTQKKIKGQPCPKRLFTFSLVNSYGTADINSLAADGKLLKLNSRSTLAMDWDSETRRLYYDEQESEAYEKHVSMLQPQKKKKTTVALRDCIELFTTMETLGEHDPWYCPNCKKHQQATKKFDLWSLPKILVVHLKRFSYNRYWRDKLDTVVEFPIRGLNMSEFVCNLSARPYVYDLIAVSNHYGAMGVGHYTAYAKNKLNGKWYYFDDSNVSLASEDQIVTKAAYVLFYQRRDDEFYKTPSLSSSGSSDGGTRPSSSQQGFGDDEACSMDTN
In short: as §1

Measured: log2 ratio of Biotin-Ahx-Ub-VS probe labelling

Chain of USP34 (Q70CQ2 whole entry, the tested form may be a part): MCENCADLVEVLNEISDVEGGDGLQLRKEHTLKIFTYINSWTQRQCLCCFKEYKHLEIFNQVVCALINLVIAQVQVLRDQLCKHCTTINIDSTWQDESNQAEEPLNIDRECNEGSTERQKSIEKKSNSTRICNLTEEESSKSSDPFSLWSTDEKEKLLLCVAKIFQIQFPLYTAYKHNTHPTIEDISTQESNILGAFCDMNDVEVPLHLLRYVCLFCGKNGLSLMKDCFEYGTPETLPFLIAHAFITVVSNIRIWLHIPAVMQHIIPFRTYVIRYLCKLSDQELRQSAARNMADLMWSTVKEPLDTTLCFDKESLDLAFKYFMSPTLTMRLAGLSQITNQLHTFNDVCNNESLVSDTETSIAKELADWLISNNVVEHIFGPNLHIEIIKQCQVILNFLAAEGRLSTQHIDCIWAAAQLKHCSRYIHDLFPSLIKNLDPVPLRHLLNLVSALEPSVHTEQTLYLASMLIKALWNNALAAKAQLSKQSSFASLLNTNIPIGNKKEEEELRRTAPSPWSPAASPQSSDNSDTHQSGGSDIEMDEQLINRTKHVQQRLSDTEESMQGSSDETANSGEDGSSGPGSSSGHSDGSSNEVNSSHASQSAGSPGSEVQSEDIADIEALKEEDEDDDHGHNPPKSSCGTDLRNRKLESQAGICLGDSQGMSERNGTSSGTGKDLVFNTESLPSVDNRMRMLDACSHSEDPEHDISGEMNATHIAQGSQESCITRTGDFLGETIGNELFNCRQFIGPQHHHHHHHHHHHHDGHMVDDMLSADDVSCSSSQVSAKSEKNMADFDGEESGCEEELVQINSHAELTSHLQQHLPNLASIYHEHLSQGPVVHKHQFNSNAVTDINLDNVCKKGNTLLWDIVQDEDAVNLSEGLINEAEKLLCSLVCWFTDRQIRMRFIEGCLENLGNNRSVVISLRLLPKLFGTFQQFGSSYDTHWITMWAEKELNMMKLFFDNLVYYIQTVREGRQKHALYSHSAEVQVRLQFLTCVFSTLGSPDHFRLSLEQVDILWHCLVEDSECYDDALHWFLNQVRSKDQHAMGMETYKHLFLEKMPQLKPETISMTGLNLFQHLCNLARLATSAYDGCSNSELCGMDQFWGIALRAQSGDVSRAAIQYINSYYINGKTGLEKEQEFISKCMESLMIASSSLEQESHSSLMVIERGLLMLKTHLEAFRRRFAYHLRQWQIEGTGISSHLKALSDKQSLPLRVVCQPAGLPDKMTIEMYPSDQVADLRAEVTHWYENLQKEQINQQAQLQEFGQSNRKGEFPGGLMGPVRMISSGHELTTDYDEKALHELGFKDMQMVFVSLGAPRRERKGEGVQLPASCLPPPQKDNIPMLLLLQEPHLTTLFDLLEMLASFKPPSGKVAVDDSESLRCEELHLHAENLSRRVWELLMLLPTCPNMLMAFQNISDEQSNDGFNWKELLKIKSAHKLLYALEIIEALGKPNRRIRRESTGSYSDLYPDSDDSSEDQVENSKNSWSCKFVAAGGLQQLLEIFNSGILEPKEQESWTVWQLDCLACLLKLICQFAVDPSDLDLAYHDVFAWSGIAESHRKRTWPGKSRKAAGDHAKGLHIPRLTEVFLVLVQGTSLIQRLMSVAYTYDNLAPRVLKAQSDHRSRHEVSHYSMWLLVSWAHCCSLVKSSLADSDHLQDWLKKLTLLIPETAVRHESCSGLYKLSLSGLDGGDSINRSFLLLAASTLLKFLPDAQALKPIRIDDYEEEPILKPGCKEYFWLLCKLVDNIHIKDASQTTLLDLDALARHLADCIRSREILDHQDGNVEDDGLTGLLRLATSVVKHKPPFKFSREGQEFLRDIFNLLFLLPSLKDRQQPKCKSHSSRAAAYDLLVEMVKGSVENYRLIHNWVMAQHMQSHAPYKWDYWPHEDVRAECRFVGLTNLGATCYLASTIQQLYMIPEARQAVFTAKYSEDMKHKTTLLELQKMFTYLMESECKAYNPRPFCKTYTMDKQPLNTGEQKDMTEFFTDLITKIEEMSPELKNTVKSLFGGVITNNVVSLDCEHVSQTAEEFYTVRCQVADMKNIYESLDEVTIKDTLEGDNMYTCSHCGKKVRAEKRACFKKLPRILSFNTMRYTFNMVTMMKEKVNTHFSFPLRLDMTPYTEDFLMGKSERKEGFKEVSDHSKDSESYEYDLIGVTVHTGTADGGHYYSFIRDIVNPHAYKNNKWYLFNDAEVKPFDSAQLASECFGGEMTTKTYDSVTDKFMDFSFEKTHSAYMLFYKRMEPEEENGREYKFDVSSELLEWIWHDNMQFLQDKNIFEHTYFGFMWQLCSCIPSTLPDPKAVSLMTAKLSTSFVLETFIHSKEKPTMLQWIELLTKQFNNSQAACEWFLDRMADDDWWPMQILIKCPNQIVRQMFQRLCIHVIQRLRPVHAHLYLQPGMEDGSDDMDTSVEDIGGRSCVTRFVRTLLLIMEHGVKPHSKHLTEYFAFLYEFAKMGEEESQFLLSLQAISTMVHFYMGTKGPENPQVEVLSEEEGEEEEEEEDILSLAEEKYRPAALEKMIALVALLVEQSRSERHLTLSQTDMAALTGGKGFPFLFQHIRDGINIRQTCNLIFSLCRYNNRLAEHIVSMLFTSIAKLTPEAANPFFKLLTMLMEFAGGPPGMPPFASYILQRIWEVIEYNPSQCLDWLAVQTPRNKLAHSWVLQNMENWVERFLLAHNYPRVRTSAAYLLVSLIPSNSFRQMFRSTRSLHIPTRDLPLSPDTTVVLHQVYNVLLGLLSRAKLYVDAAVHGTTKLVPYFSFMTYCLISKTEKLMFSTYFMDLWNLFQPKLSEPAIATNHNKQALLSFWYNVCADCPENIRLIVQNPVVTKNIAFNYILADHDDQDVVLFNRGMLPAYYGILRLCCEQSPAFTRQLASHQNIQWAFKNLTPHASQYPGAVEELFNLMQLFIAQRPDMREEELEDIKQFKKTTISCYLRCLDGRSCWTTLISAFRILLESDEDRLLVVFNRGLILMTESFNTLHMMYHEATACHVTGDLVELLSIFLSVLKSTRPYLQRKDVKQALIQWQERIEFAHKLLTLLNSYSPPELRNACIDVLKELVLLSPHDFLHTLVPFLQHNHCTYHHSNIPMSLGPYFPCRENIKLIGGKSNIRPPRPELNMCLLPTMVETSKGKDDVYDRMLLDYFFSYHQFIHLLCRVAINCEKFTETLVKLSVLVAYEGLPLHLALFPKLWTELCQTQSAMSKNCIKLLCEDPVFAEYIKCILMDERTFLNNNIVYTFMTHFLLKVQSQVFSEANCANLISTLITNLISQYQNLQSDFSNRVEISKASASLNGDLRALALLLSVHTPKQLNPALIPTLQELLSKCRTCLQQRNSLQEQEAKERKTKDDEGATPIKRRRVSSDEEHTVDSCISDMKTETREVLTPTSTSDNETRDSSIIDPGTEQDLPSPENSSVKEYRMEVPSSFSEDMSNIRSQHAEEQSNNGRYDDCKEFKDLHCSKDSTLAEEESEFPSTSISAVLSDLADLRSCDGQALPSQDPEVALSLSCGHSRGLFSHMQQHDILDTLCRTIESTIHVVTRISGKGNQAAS

CCC(NC(=O)CCl)c1ccc(Cl)cc1 (stereo not given)
inactive: USP34 -0.142 | USP36 -0.231 | USP38 0.0692 | USP39 0.0269 | USP4 0.0111
